Experimental data reported in PubChem BioAssay (NCATS).
Results filed as inconclusive are left out. The source made the active and inactive calls. Unless noted, calls follow the shape of the full dose curve.

Key:
[1] = target: Ubiquitin carboxyl-terminal hydrolase 1 (Homo sapiens) (UniProt O94782); assay: Inhibitors of USP1/UAF1: Pilot qHTS (AID 504865; active = well fitted curve in the direction sought with a large enough effect; an effect the other way counts as inactive or inconclusive;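 also: rhodamine fluorescence freed from ubiquitin-rhodamine substrate followed over time; top concentration of the series differs between compounds; % is scaled to controls: 0 for no effect and ±100 for the full control effect; nearly all actives have a fitted effect of over 35% in size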)
Chain of Ubiquitin carboxyl-terminal hydrolase 1 (Homo sapiens) (O94782 whole entry, looked up): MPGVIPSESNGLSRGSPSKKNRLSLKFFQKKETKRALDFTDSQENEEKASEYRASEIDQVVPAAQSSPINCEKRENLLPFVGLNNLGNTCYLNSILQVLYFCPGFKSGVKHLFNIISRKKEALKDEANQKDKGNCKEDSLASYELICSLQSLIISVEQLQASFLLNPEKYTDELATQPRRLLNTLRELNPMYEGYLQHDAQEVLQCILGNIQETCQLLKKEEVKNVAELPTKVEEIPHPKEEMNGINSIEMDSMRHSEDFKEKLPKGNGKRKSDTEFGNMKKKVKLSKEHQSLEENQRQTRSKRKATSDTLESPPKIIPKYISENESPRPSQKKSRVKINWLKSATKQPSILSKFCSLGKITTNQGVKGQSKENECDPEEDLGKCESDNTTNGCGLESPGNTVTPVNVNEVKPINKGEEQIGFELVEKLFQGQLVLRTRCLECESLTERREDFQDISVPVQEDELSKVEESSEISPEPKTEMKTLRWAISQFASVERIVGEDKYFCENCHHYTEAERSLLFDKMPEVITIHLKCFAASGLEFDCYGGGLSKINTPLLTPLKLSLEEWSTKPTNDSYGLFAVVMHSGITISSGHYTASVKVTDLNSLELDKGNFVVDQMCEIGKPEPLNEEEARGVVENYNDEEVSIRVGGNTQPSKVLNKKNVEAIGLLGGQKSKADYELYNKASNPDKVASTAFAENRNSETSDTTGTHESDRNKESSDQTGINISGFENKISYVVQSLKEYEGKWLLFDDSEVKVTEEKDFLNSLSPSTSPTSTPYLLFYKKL
Outline: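 Enzyme-free wells gave the negative control, while test wells held 1nM USP1/UAF1 preincubated with compound for 15 min at room temperature. Ub-Rho at 150nM final started the reaction, and fluorescence at 480/540 nm was recorded kinetically.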

[2] = S16 Schwann cell PMP22 intronic element beta-lactamase assay (AID 624044); also: potency is read from the fitted curve at half-maximal effect; nearly all actives have a fitted effect of over 15% in size
Outline: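 Rat S16 Schwann cells with beta-Lac driven by a PMP22 intronic element, compound-treated 24 h at 37 °C. LiveBLAzer FRET B/G read: 460 nm normalized to potassium clavulanate vs DMSO; 535 nm FRET as viability; concentration-effect curves classified.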

[3] = qHTS for Inhibitors of the Functional Ribonucleoprotein Complex (vRNP) of Lassa (LASV) Arenavirus: LASV Primary Screen - GLuc reporter signal (AID 1347082; calls by dose curve; tested in HEK293 reporter line; also: nearly all actives have a fitted effect of over 60% in size; also: potency is read from the fitted curve at half-maximal effect)
[4] = qHTS for Inhibitors of the Functional Ribonucleoprotein Complex (vRNP) of Lassa (LASV) Arenavirus: Viability assay - alamar blue signal for LASV Primary Screen (AID 1347083; calls by dose curve; tested in HEK293 reporter line; also: nearly all actives have a fitted effect of over 80% in size; also: potency is read from the fitted curve at half-maximal effect)
[5] = qHTS for Inhibitors of the Functional Ribonucleoprotein Complex (vRNP) of Lymphocytic Choriomeningitis Arenaviruses (LCMV): Viability assay - alamar blue signal for LCMV Primary Screen (AID 1347085; calls by dose curve; tested in HEK293 reporter line; also: nearly all actives have a fitted effect of over 80% in size; also: potency is read from the fitted curve at half-maximal effect)
[6] = target: Nucleoprotein (Lymphocytic choriomeningitis virus (strain Armstrong)) (UniProt P09992); assay: qHTS for Inhibitors of the Functional Ribonucleoprotein Complex (vRNP) of Lymphocytic Choriomeningitis Arenaviruses (LCMV): LCMV Primary Screen - GLuc reporter signal (AID 1347086); also: nearly all actives have a fitted effect of over 70% in size; also: potency is read from the fitted curve at half-maximal effect
Chain of Nucleoprotein (Lymphocytic choriomeningitis virus (strain Armstrong)) (P09992 whole entry, looked up): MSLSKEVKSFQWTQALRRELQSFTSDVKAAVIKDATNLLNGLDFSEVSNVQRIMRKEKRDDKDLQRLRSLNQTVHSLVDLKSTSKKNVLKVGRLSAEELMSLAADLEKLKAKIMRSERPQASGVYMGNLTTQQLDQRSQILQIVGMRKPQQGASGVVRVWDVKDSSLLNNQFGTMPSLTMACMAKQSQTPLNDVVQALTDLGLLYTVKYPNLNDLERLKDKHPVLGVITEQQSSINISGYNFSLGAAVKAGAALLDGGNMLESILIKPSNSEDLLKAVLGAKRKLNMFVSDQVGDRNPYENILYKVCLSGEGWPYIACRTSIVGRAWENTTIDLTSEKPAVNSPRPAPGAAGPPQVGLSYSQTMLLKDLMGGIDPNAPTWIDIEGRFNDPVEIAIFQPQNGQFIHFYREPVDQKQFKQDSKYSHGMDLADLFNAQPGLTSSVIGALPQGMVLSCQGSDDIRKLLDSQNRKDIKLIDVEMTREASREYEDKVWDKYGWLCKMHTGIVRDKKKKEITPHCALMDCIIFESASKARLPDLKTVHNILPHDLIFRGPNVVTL

[7] = target: Bile acid receptor (Homo sapiens) (UniProt Q96RI1); assay: qHTS assay for small molecule agonists of farnesoid X receptor signaling (AID 588527); conditions: HEK293T FXR-UAS-bla, beta-lactamase ratio, 16 h; activation: stronger effect = higher value;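 also: 0% = vehicle basal and 100% = reference agonist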
Chain of Bile acid receptor (Homo sapiens) (Q96RI1 whole entry, looked up): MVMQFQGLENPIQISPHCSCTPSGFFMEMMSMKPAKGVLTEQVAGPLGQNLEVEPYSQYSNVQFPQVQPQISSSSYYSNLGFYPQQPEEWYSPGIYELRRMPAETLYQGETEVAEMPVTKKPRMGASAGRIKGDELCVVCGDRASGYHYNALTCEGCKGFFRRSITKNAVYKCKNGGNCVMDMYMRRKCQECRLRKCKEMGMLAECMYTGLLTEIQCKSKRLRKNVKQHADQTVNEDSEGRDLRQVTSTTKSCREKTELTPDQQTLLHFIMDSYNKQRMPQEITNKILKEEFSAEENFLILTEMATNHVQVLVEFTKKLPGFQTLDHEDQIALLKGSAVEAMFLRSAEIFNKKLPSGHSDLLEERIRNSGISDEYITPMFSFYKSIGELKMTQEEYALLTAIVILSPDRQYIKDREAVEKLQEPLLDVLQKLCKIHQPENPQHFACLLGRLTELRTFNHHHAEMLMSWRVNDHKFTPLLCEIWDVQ
Outline: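 Agonist-mode beta-lactamase reporter in GeneBLAzer FXR-UAS-bla HEK293T cells, titration up to 92 uM, 16 h exposure at 37 C, CCF4 fluorescence. Response scaled to DMSO (0%) and 100 uM chenodeoxycholic acid (100%), then Hill-fitted for EC50 and efficacy.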

[8] = target: Peroxisome proliferator-activated receptor delta (Homo sapiens) (UniProt Q03181); assay: qHTS assay for small molecule agonists of peroxisome proliferator-activated receptor delta signaling (AID 588534);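 also: 0% = DMSO basal wells and 100% = positive control agonist at 10 µM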
Chain of Peroxisome proliferator-activated receptor delta (Homo sapiens) (Q03181 whole entry, looked up): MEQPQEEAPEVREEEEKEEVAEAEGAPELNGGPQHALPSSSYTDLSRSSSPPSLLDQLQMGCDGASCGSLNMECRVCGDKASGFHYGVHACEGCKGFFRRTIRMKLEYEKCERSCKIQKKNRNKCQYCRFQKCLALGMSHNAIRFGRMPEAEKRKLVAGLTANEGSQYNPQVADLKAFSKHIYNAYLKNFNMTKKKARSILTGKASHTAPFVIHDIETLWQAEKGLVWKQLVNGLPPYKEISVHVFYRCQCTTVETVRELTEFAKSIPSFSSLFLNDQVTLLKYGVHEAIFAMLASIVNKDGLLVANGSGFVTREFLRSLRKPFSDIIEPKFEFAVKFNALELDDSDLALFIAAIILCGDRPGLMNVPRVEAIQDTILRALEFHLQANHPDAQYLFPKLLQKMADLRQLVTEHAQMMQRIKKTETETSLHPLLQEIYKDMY
Outline: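 Cells carrying a PPAR-delta beta-lactamase reporter were treated with compounds for 18 h at 37 °C in agonist mode. CCF4 fluorescence was read after 2 h; EC50 and efficacy from Hill fits.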

[9] = qHTS profiling for inhibitors of Plasmodium falciparum (3D7) proliferation (AID 743322);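 also: infected erythrocytes exposed to compound for 72 h before lysis; 100% = DMSO vehicle wells and 0% = 0.29 µM artemisinin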; conditions: P. falciparum 3D7 proliferation; at 28.7 µM (top of the series)
Outline: (§1)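 Erythrocytes infected with P. falciparum (0.3% parasitemia, 2.5% hematocrit) incubated with compounds 72 h at 37 C, 5% CO2. Lysis with saponin/Triton buffer containing SYBR Green I, overnight at room temperature in the dark; DNA fluorescence (485/535 nm) normalised to 0.29 uM artemisinin and DMSO.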

[10] = qHTS profiling for inhibitors of Plasmodium falciparum (DD2) proliferation (AID 743323; call rule not given here); conditions: lower = more inhibition; at 28.7 µM (top of the series)
Outline: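 Parasite DNA quantified by SYBR Green fluorescence (ex 485, em 535 nm) after saponin/Triton lysis and overnight dark incubation. Cultures: 0.3% parasitemia, 2.5% hematocrit, 72 h, 37 C; data scaled between DMSO and 0.29 uM artemisinin.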

[11] = qHTS profiling for inhibitors of Plasmodium falciparum (HB3) proliferation (AID 743324; active = well fitted curve in the direction sought with a large enough effect; an effect the other way counts as inactive or inconclusive;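 also: 100% = DMSO vehicle wells and 0% = artemisinin-treated control wells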); conditions: Plasmodium falciparum HB3 blood-stage proliferation; at 28.7 µM (top of the series)
Outline: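 P. falciparum HB3 grown in erythrocytes (0.3% parasitemia, 2.5% hematocrit final) with compound for 72 h at 37 C, 5% CO2. Parasite DNA detected by SYBR Green after saponin/triton lysis overnight; normalized to 0.29 uM artemisinin and DMSO.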

[12] = qHTS profiling of the MIPE4 collection as inhibitors of Plasmodium falciparum (3D7) proliferation (AID 743344; call rule not given here;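 also: scaled between DMSO vehicle wells and 0.29 µM artemisinin as full inhibition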); conditions: P. falciparum 3D7 in erythrocytes, SYBR Green DNA fluorescence, 72 h; at 28.5 µM (top of the series) unless noted
Outline: as §1

[13] = qHTS profiling of the MIPE4 collection as inhibitors of Plasmodium falciparum (DD2) proliferation (AID 743345; call rule not given here); conditions: P. falciparum Dd2 in erythrocytes, SYBR Green DNA, 72 h; at 28.5 µM (top of the series) unless noted
Outline: as §1

[14] = qHTS profiling of the MIPE4 collection as inhibitors of Plasmodium falciparum (DD2) proliferation (Rep 2) (AID 743346; call rule not given here); conditions: P. falciparum Dd2 in erythrocytes, SYBR Green DNA, 72 h; at 28.5 µM (top of the series) unless noted
Outline: as §1

[15] = qHTS profiling of the MIPE4 collection as inhibitors of Plasmodium falciparum (HB3) proliferation (AID 743347; call rule not given here;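 also: plate controls were DMSO vehicle wells for no effect and artemisinin wells for full effect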); conditions: P. falciparum HB3 in erythrocytes, SYBR Green DNA, 72 h; at 28.5 µM (top of the series) unless noted
Outline: as §1

[16] = target: Voltage-gated inwardly rectifying potassium channel KCNH2 (Homo sapiens) (UniProt Q12809); assay: qHTS Assay for Small Molecule Inhibitors of the Human hERG Channel Activity (AID 588834; active = well fitted curve in the direction sought with a large enough effect; an effect the other way counts as inactive or inconclusive;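 also: top concentration of the series differs between compounds; % is scaled to controls: 0 for no effect and ±100 for the full control effect; lower thallium flux fluorescence means stronger hERG block; nearly all actives have a fitted effect of over 50% in size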)
Chain of Voltage-gated inwardly rectifying potassium channel KCNH2 (Homo sapiens) (Q12809 whole entry, looked up): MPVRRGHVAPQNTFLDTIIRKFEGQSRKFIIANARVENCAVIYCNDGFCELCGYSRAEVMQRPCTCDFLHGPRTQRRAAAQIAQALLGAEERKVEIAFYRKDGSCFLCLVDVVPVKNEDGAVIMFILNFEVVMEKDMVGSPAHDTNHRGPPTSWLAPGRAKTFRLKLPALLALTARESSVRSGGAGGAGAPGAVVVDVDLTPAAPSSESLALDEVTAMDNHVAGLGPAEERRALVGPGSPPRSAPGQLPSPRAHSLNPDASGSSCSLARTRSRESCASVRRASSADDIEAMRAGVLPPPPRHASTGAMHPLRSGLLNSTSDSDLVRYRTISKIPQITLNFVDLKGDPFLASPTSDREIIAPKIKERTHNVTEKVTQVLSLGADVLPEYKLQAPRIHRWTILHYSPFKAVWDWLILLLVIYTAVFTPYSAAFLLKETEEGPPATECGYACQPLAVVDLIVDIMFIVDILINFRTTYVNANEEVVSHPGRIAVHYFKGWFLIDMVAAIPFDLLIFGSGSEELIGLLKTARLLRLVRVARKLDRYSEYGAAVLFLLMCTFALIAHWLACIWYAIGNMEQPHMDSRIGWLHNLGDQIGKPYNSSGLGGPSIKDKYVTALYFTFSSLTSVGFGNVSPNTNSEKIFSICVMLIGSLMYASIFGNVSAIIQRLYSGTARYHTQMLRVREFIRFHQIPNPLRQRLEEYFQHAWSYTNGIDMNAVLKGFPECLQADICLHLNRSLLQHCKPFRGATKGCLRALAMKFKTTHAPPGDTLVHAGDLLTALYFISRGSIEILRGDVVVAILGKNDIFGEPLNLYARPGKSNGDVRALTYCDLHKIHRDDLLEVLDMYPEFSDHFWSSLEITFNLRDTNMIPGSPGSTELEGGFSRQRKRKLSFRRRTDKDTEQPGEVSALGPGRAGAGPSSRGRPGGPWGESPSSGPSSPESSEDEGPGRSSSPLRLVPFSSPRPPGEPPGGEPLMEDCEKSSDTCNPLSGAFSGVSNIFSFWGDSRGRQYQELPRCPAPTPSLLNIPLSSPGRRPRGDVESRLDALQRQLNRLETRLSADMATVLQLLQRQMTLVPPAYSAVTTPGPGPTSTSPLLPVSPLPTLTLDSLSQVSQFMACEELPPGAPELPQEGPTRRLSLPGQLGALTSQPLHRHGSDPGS
Outline: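 Blockade is seen as reduced FluxOR thallium-flux fluorescence in U2OS cells expressing hERG from a BacMam construct, in Opti-MEM with 2% FCS. Concentration-response data fitted to the Hill equation for AC50.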

[17] = target: Luciferin 4-monooxygenase (Photinus pyralis) (UniProt P08659); assay: Biochemical firefly luciferase enzyme assay for NPC (AID 624030; active = well fitted curve in the direction sought with a large enough effect; an effect the other way counts as inactive or inconclusive;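 also: purified P. pyralis luciferase at 10 nM with luciferin and ATP substrate; 0% = DMSO and -100% = full luciferase inhibition by PTC124 control; nearly all actives have a fitted effect of over 70% in size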)
Chain of Luciferin 4-monooxygenase (Photinus pyralis) (P08659 whole entry, looked up): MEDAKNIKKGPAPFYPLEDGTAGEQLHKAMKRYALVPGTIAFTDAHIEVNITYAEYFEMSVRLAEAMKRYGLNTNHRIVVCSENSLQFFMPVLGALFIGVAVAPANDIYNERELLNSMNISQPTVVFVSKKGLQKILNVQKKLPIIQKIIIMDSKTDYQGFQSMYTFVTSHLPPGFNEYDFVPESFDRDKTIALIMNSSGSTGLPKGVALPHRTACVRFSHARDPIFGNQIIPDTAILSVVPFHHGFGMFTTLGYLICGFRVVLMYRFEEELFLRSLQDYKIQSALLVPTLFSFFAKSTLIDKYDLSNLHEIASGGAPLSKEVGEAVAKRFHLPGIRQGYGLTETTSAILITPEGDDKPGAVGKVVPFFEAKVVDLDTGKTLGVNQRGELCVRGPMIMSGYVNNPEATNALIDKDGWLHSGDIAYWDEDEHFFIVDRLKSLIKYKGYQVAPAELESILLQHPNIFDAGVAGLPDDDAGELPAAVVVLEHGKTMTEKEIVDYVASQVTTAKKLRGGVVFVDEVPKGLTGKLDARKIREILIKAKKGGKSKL
Outline: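 Purified P. pyralis luciferase at 10 nM in 50 mM Tris Acetate (final), luminescence read within 5 minutes of enzyme addition to compounds. Activity normalised to PTC124 versus DMSO; concentration-response curves classed by r2, magnitude and activity.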

CC[C@H]1CN2CCc3cc(OC)c(OC)cc3[C@H]2C[C@@H]1C[C@@H]1NCCc2cc(OC)c(OC)cc21
inactive: Potency [1]
active: Potency [2] 562 nM | Potency [3] 385 nM | Potency [4] 432 nM | Potency [5] 544 nM | Potency [6] 432 nM

CCCCCCCCCCCCCc1ccccc1
inactive: activation [7] -1.99% | Potency [8] | Potency [3] | Potency [4] | Potency [5] | Potency [6]

O=C(Nc1ccccc1)Nc1ccccc1
inactive: Potency [8] | Potency [3] | Potency [4] | Potency [5] | Potency [6]

O=C(C[C@@H]1NCCC[C@@H]1O)Cn1cnc2ccccc2c1=O
-0.569%: remaining proliferation (% of control), lower = more inhibition [11]
-0.451%: activity, percent of control [10]
-0.414%: remaining parasite growth % (stronger effect = lower value) [9]
22.5%: parasite growth, % of control (lower = inhibition) [14]
6.53%: parasite growth remaining, % of DMSO control (lower = more inhibition) [13]
inactive: Potency [3] | Potency [4] | Potency [5] | Potency [6]
5.66%: growth, % of control [15]
4.79%: parasite growth, % of DMSO control [12]

O=C(O)/C=C/C(=O)O
inactive: Potency [8] | Potency [16] | Potency [17] | Potency [3] | Potency [4] | Potency [5] | Potency [6]

CC(C)=CCC/C(C)=C/CC/C(C)=C/CO
inactive: Potency [8] | Potency [3] | Potency [4] | Potency [5] | Potency [6]

CCCC/C=C\CCCCCCCCCC=O
inactive: activation [7] -2.92% | Potency [8] | Potency [3] | Potency [4] | Potency [5] | Potency [6]

CCC(=O)OCCc1ccccc1
inactive: activation [7] 0.429% | Potency [8] | Potency [3] | Potency [4] | Potency [5] | Potency [6]

OCCO
inactive: activation [7] 1.31% | Potency [8] | Potency [3] | Potency [4] | Potency [5] | Potency [6]
